# Hit rate of the full screen: of about 310,000 compounds, about 2,600 (0.84%) were called active. Shown is part of a subset that was picked to be rich in actives. A number with no mark means an inactive call.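 Rule for the calls: active = fluorescence ratio B-score at or below minus 3 SD of library scores, with starting-brightness B-score within 2 SD (cut at about -4.2 in these data); inactive = the rest.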
# Biological target: Inward rectifier potassium channel 2 (Mus musculus) (UniProt P35561)
# Assay: blocks the mouse Kir2.1 inward-rectifier potassium channel (AID 1672);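 note: channel flux triggered by added potassium and thallium sulfate stimulus; B-score of peak minus minimum fluorescence over baseline after thallium stimulus; more negative B-score means stronger Kir2.1 block with less thallium influx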
# Settings: HEK293-Kir2.1, FluxOR thallium flux fluorescence; at 10 µM; active compounds read low
# Sequence of Inward rectifier potassium channel 2 (Mus musculus) (P35561 whole entry, looked up): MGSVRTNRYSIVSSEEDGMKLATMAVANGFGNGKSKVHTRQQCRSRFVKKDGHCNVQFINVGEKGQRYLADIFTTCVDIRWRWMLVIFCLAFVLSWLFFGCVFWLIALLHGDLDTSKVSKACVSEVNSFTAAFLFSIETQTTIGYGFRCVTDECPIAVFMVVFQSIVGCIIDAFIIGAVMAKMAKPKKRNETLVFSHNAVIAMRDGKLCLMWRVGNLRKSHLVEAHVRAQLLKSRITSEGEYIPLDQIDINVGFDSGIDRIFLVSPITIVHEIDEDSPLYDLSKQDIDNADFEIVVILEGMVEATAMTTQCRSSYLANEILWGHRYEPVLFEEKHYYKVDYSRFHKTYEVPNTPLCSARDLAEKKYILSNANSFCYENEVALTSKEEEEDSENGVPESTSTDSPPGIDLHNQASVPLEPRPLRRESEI
row,SMILES,B-score
1,O=C(CSc1nnc(-c2cccnc2)n1Cc1ccco1)c1ccc(Cl)c(Cl)c1,-0.81
2,CC1COc2ccccc2N1S(=O)(=O)c1ccccc1 (centres undefined),-8.7 (active)
3,COc1ccccc1OCC(O)CN1CCOCC1 (centres undefined),1.4
4,COc1ccc(N2CCN(C(=O)COC(=O)c3cccc(S(=O)(=O)Nc4ccccc4OC)c3)CC2)cc1,0.61
5,CC(C)Oc1ccc(S(=O)(=O)N2CCOCC2)cc1NC(=O)C1CSC2(C)CCC(=O)N12 (centres undefined),-0.2
6,CN(C)CC(O)COc1ccc(C(C)(C)c2ccc(OCC(O)CN(C)C)cc2)cc1 (centres undefined),-2.29
7,CCOc1cc(/C=N/NC(=O)c2cccc(S(=O)(=O)N3CCOCC3)c2)ccc1OCC(=O)N(C)C,0
8,COc1ccccc1CN(C)C(=O)c1cc2ccccc2o1,-0.72
9,COc1cccc(-c2cccc(NC(=O)C3CCN(C4CCC4)CC3)c2)c1,-0.09
10,CN1CCN(CCCCOc2ccccc2-c2ccccc2)CC1,-6.95 (active)
11,CCCCn1c(N)c(N(CC(C)C)C(=O)c2ccc(-n3c(C)ccc3C)cc2)c(=O)[nH]c1=O,-1.14
12,CC(C)(c1ccccc1)c1ccc(OCCN)cc1,-6.43 (active)
13,CCCC(C(=O)OCCN(CC)CC)(c1ccccc1)c1ccccc1,-5.06 (active)
14,CCC(C(=O)OCCN(CC)CC)c1ccccc1 (centres undefined),0.4
15,COCCNC(=O)COc1ccc(N(C)S(=O)(=O)c2ccc3ccccc3c2)cc1,-5.91 (active)
16,CC(Nc1nc(N2CCOCC2)nc2ccccc12)c1ccccc1 (centres undefined),-0.41
17,Cn1c(CCCOc2ccc(Cl)cc2Cl)n[nH]c1=S,1.02
18,CCOc1ccc(S(=O)(=O)Nc2cccc(C(=O)NCC3(N4CCCCC4)CCCCC3)c2)cc1,-0.12
19,COc1cc(-c2nnc(NC(=O)C3=COCCO3)o2)cc(OC)c1OC,0.99
20,OC(COc1ccc(Br)cc1)CN1CCCC1 (centres undefined),-0.51
21,O=C(NCCc1ccco1)C(=O)NCCC1CCCCN1S(=O)(=O)c1ccccc1 (centres undefined),-0.4
22,COc1cc(C(=O)OCC(=O)N(CC(C)C)C2CCS(=O)(=O)C2)ccc1OCC(C)C (centres undefined),1.65
23,CC1CC(C)(C)NC(=S)N1CCC(=O)N1CCN(Cc2ccccc2)CC1 (centres undefined),-0.96
24,Nc1ccccc1SCc1cc([N+](=O)[O-])cc2c1OCOC2,-4.96 (active)

row,SMILES,B-score
1,C=C(C)CNC(=O)c1ccc(OC2CCN(C(=O)COC)CC2)cc1,2.19
2,Cc1cc(C)c(S(=O)(=O)c2ccc(F)cc2C)c(=O)[nH]1,0.31
3,C=CCNC(=O)COc1coc(CN2CCN(Cc3ccccc3)CC2)cc1=O,0.45
4,O=C(Nc1cnn(Cc2ccc(Cl)cc2)c1)C1CCCC1,-1.43
5,O=C(CN1C(=O)NC2(CCCC2)C1=O)OCCOc1ccc(F)cc1,0.63
6,Cc1ccc(S(=O)(=O)N(Cc2cccc([N+](=O)[O-])c2)C(=O)N2CCN(C)CC2)cc1,1.58
7,CCOc1ccccc1OCCCNCc1ccccc1,-3.69
8,Cc1sc2ncnc(N3CCC(C(=O)NNC(=O)c4ccc(F)cc4)CC3)c2c1C,0.05
9,O=C(CSc1ccccc1)Nc1cc(Cl)ccc1Oc1ccccc1,-1.22
10,CCCOc1ccc(C(=O)C(CCC(CNCC)C(=O)c2ccc(OCCC)cc2)CNCC)cc1 (centres undefined),-6.16 (active)
11,O=C(c1ccc(NS(=O)(=O)c2ccc3[nH]c(=O)[nH]c3c2)cc1)N1CCCCC1,-0.24
12,Cc1cc(C)c(S(=O)(=O)NCC(c2ccc3c(c2)OCO3)N2CCOCC2)c(C)c1 (centres undefined),-1.24
13,Cc1cccc(Nc2nc(NCCO)nc(N3CCCC3)n2)c1,0.27
14,O=C(Nc1ccc(OC(F)(F)F)cc1)c1ccc2c(c1)no[n+]2[O-],0.38
15,CCOc1ccc(S(=O)(=O)N2CCC(C(=O)OCc3ccc(OC)cc3)CC2)cc1,-1.22
16,Cc1cc(C)nc(SCc2nnc(SCC(=O)OC3CCCCC3)o2)n1,-6.39 (active)
17,COc1ccccc1CC(=O)NCCc1c[nH]c2ccccc12,-0.19
18,Cc1cccc(CN2CCC(CNC(=O)Nc3ccc(F)c(Cl)c3)CC2)c1,-4.23 (active)
19,COc1ccc(F)cc1S(=O)(=O)NCC(c1ccc2c(c1)OCO2)N1CCN(C)CC1 (centres undefined),-0.39
20,CN(CC(=O)NCc1cccnc1)S(=O)(=O)c1cc(Cl)ccc1Cl,0.05
21,COc1cccc(C(=O)NCCS(=O)(=O)NCC2CCCO2)c1 (centres undefined),2.76
22,Cc1cccc(C(=O)NCC(=O)OCC(=O)N2CC3(C)CC2CC(C)(C)C3)c1 (centres undefined),1.23
23,CCOc1ccc(C(C)=O)cc1COC(=O)CN1C(=O)NC2(CCCC2)C1=O,-1.53
24,CC(OC(=O)CCCc1c[nH]c2ccccc12)C(=O)Nc1ccc(S(N)(=O)=O)cc1 (centres undefined),-0.01

row,SMILES,B-score
1,NS(=O)(=O)c1ccc(CCNC(=O)NC2CCCCC2)cc1,-0.34
2,CC1CN(C(=O)COC(=O)c2cccc(NS(=O)(=O)c3ccccc3)c2)CC(C)O1 (centres undefined),-4.76 (active)
3,CCCc1cc(=O)[nH]c(SCC(=O)c2c(N)n(CC(C)C)c(=O)n(C)c2=O)n1,0.93
4,Cc1nc(N)[nH]c(=O)c1Oc1cccc(C(F)(F)F)c1,0.08
5,C=CCOc1cccc(C2C(C(=O)c3ccc(C)o3)=C(O)C(=O)N2c2nnc(C)s2)c1 (centres undefined),-2.11
6,OC(COc1ccc(F)cc1Cl)CN1CCc2ccccc2C1 (centres undefined),-5.33 (active)
7,CCN1CCN(c2ccc(S(=O)(=O)N3CCCCC3)cc2NC(=O)c2cccc(NC(C)=O)c2)CC1,0.95
8,O=C1CSc2ccc(S(=O)(=O)NCc3ccccc3)cc2N1,-1.97
9,CCNC(=S)NNC(=O)C1CCN(Cc2ccccc2)CC1,-0.93
10,Cc1[nH][nH]c(=O)c1C(c1ccc2c(c1)OCO2)c1c(C)[nH][nH]c1=O,-0.12
11,Cc1ccc(S(=O)(=O)c2ccc(Oc3ccccc3)cc2)cc1,1.97
12,CC(C)(C)NCCCOc1ccc(Cl)cc1C(C)(C)C,-3
13,COc1ccccc1S(=O)(=O)c1c(C)cc(C)[nH]c1=O,-1.21
14,O=[N+]([O-])c1ncc(Br)cc1Nc1ccccc1,0.16
15,Cc1sc(NC(=O)C2=COCCO2)c(C#N)c1C,-0.98
16,Cc1ccc(-c2nc(CSCC(=O)NC3CCN(Cc4ccccc4)CC3)c(C)o2)cc1,-4.77 (active)
17,CC(=O)N1CCN(C(=O)c2cc(-c3ccc(C)o3)nc3ccccc23)CC1,0.63
18,Cc1ccc(S(=O)(=O)CCC(=O)Nc2nnc(CC(C)C)s2)cc1,0.9
19,C(=C\c1ccccc1)/CSc1nnc(-c2cccnc2)n1Cc1ccco1,-6.26 (active)
20,CC1COc2ccccc2N1C(=O)c1cccnc1Cl (centres undefined),-0.04
21,CCN(CC(=O)NCc1cccs1)C(=O)c1ccc(OC)c(S(=O)(=O)N2CCOCC2)c1,-0.52
22,S=C(NCCc1ccccc1)NCc1ccccc1Cl,-2.33
23,Cc1ccc(NC(=O)CN(C)Cc2ccc(F)cc2)c([N+](=O)[O-])c1,-0.89
24,Nc1ccccc1/C=N\N=C/c1ccccc1N,-1.02

row,SMILES,B-score
1,CC(C)Sc1nnc([C@H](Cc2ccccc2)NC(=O)OC(C)(C)C)o1,-0.51
2,CCn1c(COc2cccc(OC)c2)nnc1SCC(=O)N1CCOCC1,0.86
3,Cc1csc(NC(=O)CSc2nc(=O)n(CCCN(C)C)c3c2CCC3)n1,1.14
4,Cc1nnnn1/C(=C\c1ccccc1)C(=O)OCC(=O)N1CC2(C)CC1CC(C)(C)C2 (centres undefined),-4.63 (active)
5,CN(CC#CCC(c1ccccc1)c1ccccc1)C(C)(C)C,-5.14 (active)
6,CCCCN1C(N)=NC[C@@H]1CC1CCCCC1,-1.04
7,CN1c2ccc([N+](=O)[O-])cc2C(C)(C)C12C=Cc1cc(C(=O)O)ccc1O2 (centres undefined),0.63
8,CCn1c2ccccc2c2cc(NC(=O)C/C(C)=N/NC(=O)c3ccccc3N)ccc21,1.9
9,CC(=O)c1cc(CN2CCC(C(=O)Nc3cccc(-c4cscn4)c3)CC2)cs1,-2.25
10,Cc1ccc(NC(=O)C2CC(=O)N(c3ccc4c(c3)OCCO4)C2)cc1S(=O)(=O)N1CCCCCC1 (centres undefined),-0.57
11,CC(=O)Nc1ccc(SCC(=O)Nc2ccccc2Oc2ccccc2)cc1,-6.89 (active)
12,Cc1c(Cl)cccc1NC(=S)NCC(O)c1ccccc1 (centres undefined),-4.47 (active)
13,O=C(Nc1ccccc1N1CCCC1)c1ccc(F)c(S(=O)(=O)N2CCOCC2)c1,-1.53
14,COCCNCCOCCOc1cccc(OC)c1,-0.8
15,c1ccc(-c2ccccc2OCCN2CCCCC2)cc1,-1.64
16,Cc1ccc(S(=O)(=O)NCCC(=O)NNC(=O)C2COc3ccccc3O2)cc1 (centres undefined),-0.97
17,CC(=O)Nc1ccc(Nc2c3ccccc3nc3ccccc23)cc1,0.07
18,O=C(CSc1nnc(-c2cnccn2)n1Cc1ccco1)c1ccc(Cl)c(Cl)c1,0.04
19,Clc1cccc(Cl)c1OCCOCCNCc1ccccc1,-7.4 (active)
20,O=C(Cc1cccc2ccccc12)NCCC1=CCCCC1,-1.35
21,CCS(=O)(=O)c1cc([N+](=O)[O-])c(Sc2ccccc2N)s1,0.71
22,COc1ccc(-c2nc3ccccc3c(=O)n2CCc2ccc(O)cc2)cc1,0.02

# Source: PubChem BioAssay AID1672 (Johns Hopkins Ion Channel Center, 2009)
